Only some compounds are listed: those with a hit (about 2.4% of all), similar ones and a draw of the others.
CHRM1 antagonist: blocks human M1 muscarinic receptor; P11229; CHO-K1 hM1, Fluo-8 calcium fluorescence, ACh EC80 antagonist; inhibition, % at 3 µM; 1.3% of 360,000 active;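 active means percent inhibition above its own plate's cutoff, namely the mean of that plate's compound wells plus 3 SD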;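 further: peak over basal fluorescence ratio during 140 s after agonist addition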
Target sequence (P11229 whole entry, looked up): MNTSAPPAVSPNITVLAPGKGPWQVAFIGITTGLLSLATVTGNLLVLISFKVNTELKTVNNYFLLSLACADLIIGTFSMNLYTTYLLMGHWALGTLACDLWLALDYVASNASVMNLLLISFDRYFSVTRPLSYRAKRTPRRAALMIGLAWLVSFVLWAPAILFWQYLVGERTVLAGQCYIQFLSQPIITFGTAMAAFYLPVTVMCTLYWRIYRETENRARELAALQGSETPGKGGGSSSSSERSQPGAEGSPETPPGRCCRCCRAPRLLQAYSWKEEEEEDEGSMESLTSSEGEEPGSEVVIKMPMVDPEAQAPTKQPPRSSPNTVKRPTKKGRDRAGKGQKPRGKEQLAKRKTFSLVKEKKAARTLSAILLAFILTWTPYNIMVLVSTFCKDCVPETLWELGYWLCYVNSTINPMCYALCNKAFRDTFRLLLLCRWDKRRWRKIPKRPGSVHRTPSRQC
CHO-K1 Ca antag: nonselective inhibitor or artifact in parental CHO-K1 cells. ATP-induced calcium, Fluo-8 fluorescence. 0.6% of 360,000 active. inhibition, % at 3 µM;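 active means inhibition above a per-plate cutoff, the plate's mean sample inhibition plus 3 SD, cut at about 24% in these data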
M1 ag: agonists of human M1 muscarinic receptor; AID 588814; CHO-K1 hM1, Fluo-8 calcium fluorescence, agonist mode; 0% DMSO, 100% acetylcholine EC100; P11229; activation, % at 3 µM; 0.33% of 360,000 active;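 active means activation above the run's mean compound activation plus 3 SD, cut at about 16% in these data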;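 further: peak over basal fluorescence ratio within a 140 s kinetic read after compound addition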
CHO-K1 Ca PAM: M1 PAM counterscreen hit in parental CHO-K1 cells. ATP EC20, Fluo-8 calcium fluorescence; 0% at ATP EC20, 100% at ATP max. activation, % at 3 µM. 0.02% of 360,000 active. AID 602247;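 active means activation above the run cutoff, the mean activation of all test compounds plus 3 SD, cut at about 40% in these data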;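 further: peak over basal fluorescence ratio in a 140 s read after ATP addition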
CHO-K1 Ca ag: counter-screen for M1 agonists: effect in parental CHO-K1 cells; Fluo-8 calcium fluorescence; scaled to maximal ATP response, vehicle zero; activation, % at 3 µM; 0.48% of 360,000 active; AID 602248; in the data active means activation above about 15%;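 further: untransfected CHO-K1 host cells lacking M1 receptor as counterscreen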
CHRM1 PAM: positive allosteric modulators of human M1 muscarinic receptor; CHO-K1 hM1, Fluo-8 calcium fluorescence, ACh EC20; 0% = ACh EC20, 100% = maximal ACh; activation, % at 3 µM; 0.088% of 360,000 active; AID 588819; in the data active means activation above about 19%, passing the limit was not always enough
A number is an active result; n = inactive; x = not tested or not shown.

SMILES	CHRM1 antagonist	CHO-K1 Ca antag	M1 ag	CHO-K1 Ca PAM	CHO-K1 Ca ag	CHRM1 PAM
OCCC1CN(Cc2ccsc2)CCN1C1CCCC1 (centres undefined)	43	n	n	n	n	n
COc1cc(C)c(Cl)cc1S(=O)(=O)NCCCN1CCOCC1	n	n	n	n	n	n
CCOC(=O)N1CCN(C(=O)CCS(=O)(=O)c2ccc(Br)s2)CC1	n	27	n	n	n	n
CCCn1nnnc1NCc1ccc(F)cc1	n	n	n	n	n	n
COc1ccccc1C(=O)COC(=O)CNS(=O)(=O)c1ccc(C)c(C)c1	n	n	n	n	n	n
Nn1c(SCC(=O)Nc2nccs2)nnc1-c1cccnc1	n	n	n	n	n	n
COc1ccc(CNc2ncnc3sccc23)cc1	31	n	n	n	n	n
CC(OC(=O)CC1CC2CCC1C2)C(=O)Nc1cccc(S(=O)(=O)N2CCOCC2)c1 (centres undefined)	n	n	n	n	n	24
O=C(CCC(=O)N1CCN(c2ccc(Cl)c(Cl)c2)CC1)c1ccccc1	43.8	n	n	n	n	n
CCN1CCN(c2ncc(C(=O)Nc3cc(Cl)c(OC)cc3OC)c3ccccc23)CC1	34	n	n	n	n	n
Cc1ccc(CC(CC(=O)O)C(=O)NCc2ccccc2)cc1 (centres undefined)	n	n	n	n	n	n
COc1ccc(C(C(=O)NCC2CCCO2)N(C(=O)CNC(=O)c2ccco2)c2ccccc2)cc1OC (centres undefined)	n	n	n	n	n	n
Cc1cc2ncn(C3CC(=O)N(C)C3=O)c2cc1C (centres undefined)	n	n	n	n	n	n
CC(C)c1cc(C(F)(F)F)nc(NNc2nc(C(C)C)cc(C(F)(F)F)n2)n1	n	n	n	n	n	n
Cc1cccc(C(CC(=O)N2CCCCC2)c2ccccc2)c1O (centres undefined)	n	n	n	n	n	n
Cc1noc(C)c1S(=O)(=O)Nc1ccc(C(=O)N2CCN(c3ccc(Cl)cc3)CC2)cc1	18	n	n	n	n	n
CC(Oc1ccc(Cl)cc1)C(=O)NNC(=S)NC(=O)c1ccco1 (centres undefined)	n	n	51	n	32	n
C#CCNC(=O)C[C@@H]1C[C@@]2(C(=O)OCC)CCC=C2N(Cc2ccc(Cl)cc2Cl)C1=O	x	n	x	n	n	x
O=C(/C(=C/c1ccc(Cl)cc1)c1nc2ccccc2[nH]1)c1cccs1	94	n	n	n	n	n
O=C(NCC1CCCN(Cc2ccccc2F)C1)c1cccc(C(F)(F)F)c1 (centres undefined)	n	n	n	n	n	n
O=C(NC(c1ccc(-c2ccccc2)cc1)c1cnccn1)C1CCN(CCN2C(=O)c3ccccc3C2=O)CC1 (centres undefined)	n	30	n	n	n	n
CC(OC(=O)COc1cccc2c1OC(C)(C)C2)C(=O)Nc1ccc(S(N)(=O)=O)cc1 (centres undefined)	n	n	n	n	n	n
CCC1=NN(C(=O)COc2ccccc2)C(O)(c2ccc(Br)cc2)C1 (centres undefined)	n	n	n	n	21.5	n
CCOC(=O)c1c(C)[nH]c(C(=O)COC(=O)c2ccccc2NC(=O)c2ccco2)c1C	n	32	n	n	n	n
O=C(NCCN1CCN(C(=O)c2ccc(F)cc2)CC1)c1ccc(F)cc1	n	n	n	n	n	n
SMILES	CHRM1 antagonist	CHO-K1 Ca antag	M1 ag	CHO-K1 Ca PAM	CHO-K1 Ca ag	CHRM1 PAM
O=C(CCc1ccccc1)NC(=S)Nc1ccc2c(c1)C(=O)OC2	n	n	n	n	16	n
CCOC(=O)c1ccc2c(c1)n(CC)c(/C=C/N(C)c1ccccc1)[n+]2CC	n	n	n	n	n	n
CN(CC(=O)NCc1ccco1)C(=O)C1CC(=O)N(c2ccc3c(c2)OCCO3)C1 (centres undefined)	n	n	n	n	n	28
CCCCn1c(N)c(N(CCOC)C(=O)CN2C(=O)C3CCCCC3C2=O)c(=O)[nH]c1=O (centres undefined)	n	n	n	n	n	n
CCC[C@@H](CN1CCC[C@H]1CN1C(N)=NC[C@@H]1Cc1ccccc1)N1C[C@@H]([C@H](C)CC)N(CCCC2CCCC2)C1=N	82	n	n	n	n	n
Cc1ccc(N(C)S(=O)(=O)c2cccc(C(=O)OCC(=O)c3c(N)n(C)c(=O)n(C)c3=O)c2)cc1	33	n	n	n	n	n
CC1CCC2(CC1)NC(=O)N(Cc1cccc(C(F)(F)F)c1)C2=O (centres undefined)	n	n	n	n	n	n
COc1ccc(C2=CSC3=NCCN23)cc1OC	n	n	n	n	n	n
O=C(O)c1ccc(CN2C(=O)c3ccc(Oc4ccc([N+](=O)[O-])cc4)cc3C2=O)cc1	n	n	n	n	n	n
Cc1cccc(C)c1NC(=O)c1cccc2c1C(=O)N(C1CCCCC1)C2	n	n	n	n	n	n
CCN(CC)c1ccc(C=C2C(=O)OC3(CCCCC3)OC2=O)cc1	n	n	n	n	n	n
CCC(=O)N1c2ccc(S(=O)(=O)N3CCN(c4ccc([N+](=O)[O-])cc4)CC3)cc2CC1C (centres undefined)	n	n	n	n	n	n
Cc1ccc(S(=O)(=O)N2CCCCC2)cc1NC(=O)CSc1nnc(C2CC2)n1C	n	n	n	n	n	n
O=C(C1CCCC1)N1CCN=C1SCc1cccc([N+](=O)[O-])c1	n	n	n	n	n	n
COc1ccc2c(c1)C=C([C@@H]1C[C@H]3CN(c4ccccc4)C(=O)[C@]34CCCN14)CO2	57.6	n	n	n	n	n
Cn1c2ccccc2c2cc(/C=N/NC(=O)c3cc(O)cc(O)c3)ccc21	n	n	n	n	n	n
COc1ccc(-c2cn(-c3ccccc3)c3[n+]2CCS3)cc1	40	n	n	n	n	n
CNc1nc(Oc2ccccc2C(=O)OC)nc(SC)n1	n	30	n	n	n	n
CCOc1ccc(N/C(N)=N/c2nc(C)cc(C)n2)cc1	n	n	n	n	17	n
Cc1cccc(C(=O)NC(=S)NNC(=O)c2cccs2)c1	n	n	19.2	n	15.4	n
CSc1nc(N)nc(SCC(=O)Nc2cccc(F)c2)c1C#N	24	n	n	n	n	n
COc1ccc(C(=O)NNC(=S)NC(=O)c2ccco2)cc1	n	n	n	n	n	n
CC1CC(C)CN(C(=O)c2ccc(Br)c(S(=O)(=O)N3CCOCC3)c2)C1 (centres undefined)	n	n	n	n	n	n
CCOC(=O)N1CCN(C(=O)c2ccc(NS(=O)(=O)c3ccc(C)cc3)cc2)CC1	n	n	n	n	n	n
Cc1ccccc1C(=O)Nc1cccc(NC(=S)NC(=O)c2cccs2)c1	n	n	n	n	n	n
COc1ccc(CNc2nc(SCC(=O)NCc3ccco3)nc3ccccc23)cc1	n	n	n	n	16	n

From PubChem
